According to PubChem BioAssay (NCI):
The panel holds about 83,000 compounds, 20% with a hit somewhere; the sample as a whole holds those more often.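 Activity criterion: percent growth below 10, measured after cells in 96-well plates were exposed to a single compound concentration for 48 hours.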 Unmarked numbers belong to inactive results. Activity calls are given as the source filed them.

How the values were obtained:
Test in all cases: NCI-60 one-dose screen, 48 h (100 = growth as untreated, 0 = no growth, -100 = all killed)
Conditions in all cases: 10 µM unless noted
SK-MEL-2 melanoma = system: SK-MEL-2 melanoma
EKVX NSCLC = system: EKVX NSCLC
SN12C renal = system: SN12C renal
UO-31 renal = system: UO-31 renal
TK-10 renal = system: TK-10 renal
ACHN renal = system: ACHN renal
CAKI-1 renal = system: CAKI-1 renal
A498 renal = system: A498 renal
MOLT-4 leukemia = system: MOLT-4 leukemia
CCRF-CEM leukemia = system: CCRF-CEM leukemia

| SMILES | growth (SK-MEL-2 melanoma) | growth (EKVX NSCLC) | growth (SN12C renal) | growth (UO-31 renal) | growth (TK-10 renal) | growth (ACHN renal) | growth (CAKI-1 renal) | growth (A498 renal) | growth (MOLT-4 leukemia) | growth (CCRF-CEM leukemia) |
| --- | --- | --- | --- | --- | --- | --- | --- | --- | --- | --- |
| Cc1ccc(-c2cc3nc(C(Cl)Cl)nc(-c4ccc(S(=O)(=O)N(C)C)cc4)n3n2)cc1 | 113% | 103% | 50.7% | 92.1% | 107% | 83.2% | 82.2% | 101% | 75.6% | – |
| COc1cccc2c1C=CC1(O2)Oc2cccc(OC)c2C=C1C (centres undefined) | 57.7% | 47.7% | 49% | 47% | 103% | 40.4% | 29.2% | 5.37% (active) | 11.7% | – |
| Cn1ncc2c(C(=O)c3ccc(F)cc3)nc(C(C)(C)C)nc21 | 103% | 98.9% | 96.2% | 93.9% | 82% | 99.1% | 89.5% | 58.4% | 92.6% | – |
| CCS(=O)(=O)Nc1ccc(C(=O)CC2(O)C(=O)Nc3ccccc32)cc1 (centres undefined) | 113% | 91.8% | 97.4% | 67.7% | 122% | 95.3% | 82.6% | 103% | 102% | 99.7% |
| Cc1ncn(-c2ccc(/C=N/Nc3ccnc4cc(Cl)ccc34)cc2)c1C | -17.3% (active) | 99.8% | -55.8% (active) | -66.9% (active) | -11.7% (active) | -91.1% (active) | -48.9% (active) | 86.5% | 1.04% (active) | 3.17% (active) |
| COc1cc(C(C)=C(c2ccc(OCCN(C)C)cc2)c2ccc(OCCN(C)C)cc2)ccc1F | 109% | 96.1% | 101% | 95.5% | 97.8% | 105% | 101% | 108% | 108% | 111% |
| CN1CCN(Cc2ccc(NC(=O)c3cncc(C#Cc4cnc5ccc(OCC(F)F)nn45)c3)cc2C(F)(F)F)CC1 | -86.5% (active) | -69.1% (active) | -75.2% (active) | -95.8% (active) | -84.4% (active) | -98.3% (active) | -95.9% (active) | -91.7% (active) | -21.7% (active) | – |
| CC(=O)c1cc(C(=O)N2c3ccccc3Sc3ccccc32)n2c1ccc1ccccc12 | 38.3% | 78.4% | 86.7% | 64.6% | 107% | 50.1% | 46.8% | 30.1% | 54.7% | – |
| C=C(C)[C@@H]1CC[C@]2(COP(=O)(OCC)OCC)CC[C@]3(C)[C@H](CC[C@@H]4[C@@]5(C)CC[C@H](OP(=O)(OCC)OCC)C(C)(C)[C@@H]5CC[C@]43C)[C@@H]12 | 67.9% | 26.6% | 33.4% | 22.6% | 68.5% | 41.4% | 35.2% | 66.4% | 27.8% | 39.4% |
| CN1CCN(Cc2ccc(/C=N/Nc3ccnc4cc(Cl)ccc34)cc2)CC1 | 113% | 82.6% | 87.9% | 78.8% | 162% | 90.5% | 77.5% | 111% | 63.1% | – |
| CCOP(=O)(OCC)OC[C@]12CCC(C)(C)C[C@H]1C1=CC[C@@H]3[C@@]4(C)CC[C@H](OP(=O)(OCC)OCC)C(C)(C)[C@@H]4CC[C@@]3(C)[C@]1(C)CC2 | 88.2% | 55% | 55.3% | 34.2% | 67.4% | 67.2% | 45.9% | 79.8% | 32.7% | – |
| C=C(C)[C@@H]1CC[C@]2(C(=O)NC3CCCCC3)CC[C@]3(C)[C@H](CC[C@@H]4[C@@]5(C)CC[C@H](N)C(C)(C)[C@@H]5CC[C@]43C)[C@@H]12 | 105% | 90.7% | 102% | 80.4% | 124% | 104% | 65.4% | 118% | 64.5% | – |
| C=C(C)[C@@H]1CC[C@]2(COCCCNCCCN)CC[C@]3(C)[C@H](CC[C@@H]4[C@@]5(C)CC[C@H](O)C(C)(C)[C@@H]5CC[C@]43C)[C@@H]12 | 99.1% | -84.2% (active) | -78.8% (active) | -93% (active) | – | -98.6% (active) | -85.6% (active) | -16.1% (active) | -34.5% (active) | -40.2% (active) |
| CC(=O)OC[C@@]12Oc3c(cccc3-c3ccc(O)c4c3O[C@]3(COC(C)=O)C(=C4O)C(=O)C[C@H](C)[C@@H]3OC(C)=O)C(O)=C1C(=O)C[C@H](C)[C@@H]2OC(C)=O | -20.4% (active) | 16.4% | 7.7% (active) | 9.35% (active) | – | 7.48% (active) | 0.254% (active) | 1.51% (active) | 4.81% (active) | 14.3% |
| COc1cc(-c2nc(-c3ccccc3)[nH]c2-c2ccnc(NCCCNS(=O)(=O)c3ccc(C)cc3)n2)ccc1F | 104% | 74.5% | 89.3% | 78.6% | – | 84.6% | 105% | 84.1% | 45.1% | – |
| CSc1ccc(C(=NNS(=O)(=O)c2ccc(C)cc2)c2ccc(Cl)cc2)cc1 | 95.9% | 98.2% | 92.7% | 81.8% | – | 105% | 86.2% | 96.5% | 98.6% | 97.7% |
| CCOC(=O)C(=O)Nc1ccc2c(ccn2C(=O)c2cccc(F)c2)c1 | 99.8% | 82.8% | 101% | 88.2% | 97.6% | 80.2% | 92.7% | 84.2% | 107% | – |
| Cn1cc(-c2nnc(N)nc2-c2c[nH]c3ccc(Br)cc23)c2cc(Br)ccc21 | 110% | 103% | 110% | 84.2% | – | 94.7% | 85.9% | 93.6% | 107% | 108% |
| NCCNC(=O)c1cccc(COc2ccccc2NC(=O)c2cc(Cl)c(Cl)[nH]2)c1 | 106% | 94.4% | 100% | 92.2% | – | 100% | 81.9% | 81.5% | 89.5% | 85.8% |
| CN1CCN(c2ccc(Nc3nc(NCCCNS(=O)(=O)c4ccc(C(F)(F)F)cc4)c4sccc4n3)cc2)CC1 | -91% (active) | 0.826% (active) | -60.2% (active) | -85% (active) | – | -74.3% (active) | -76.9% (active) | -87% (active) | 0.188% (active) | – |
| CC1=C(C)C(=O)C(Nc2cccc(C)c2)=C(Br)C1=O | 117% | 68.7% | 96.9% | 80.2% | – | 95.7% | 99.3% | 95.5% | -29.9% (active) | 16.5% |
| C#Cc1cc(OC)c(C(=O)Nc2ccc(F)cc2C(=O)Nc2cccc(S(=O)(=O)C(F)(F)F)c2)cn1 | 45.1% | 13.9% | 17.1% | -85.1% (active) | – | -57.4% (active) | -11.4% (active) | -18.2% (active) | -32.9% (active) | -23.5% (active) |
| O=C(Nc1ccc(Cl)c(C(F)(F)F)c1)Nc1ccc2c(ccn2C(=O)c2cccc(F)c2)c1 | 45.3% | 30% | 42.9% | 35.6% | – | 17.7% | 29.1% | 70.3% | 10.9% | 15.8% |
| O=c1c2cc(-c3ccc(F)cc3F)ccc2n(O)c(=O)n1-c1cccc(C(F)(F)F)c1 | -34.3% (active) | 4.46% (active) | 0.105% (active) | 8% (active) | – | 0.899% (active) | -16.4% (active) | -22.4% (active) | 0.581% (active) | 15.2% |
| CC1=C(C)C(=O)C(Nc2ccc(C)cc2)=C(Br)C1=O | 111% | 79.3% | 98.9% | 87.5% | 145% | 102% | 106% | 97.2% | -30.6% (active) | – |
| CN1CCN(Cc2ccc(NC(=O)c3cncc(C#Cc4cnc5ccc(O[C@@H]6CCOC6)nn45)c3)cc2C(F)(F)F)CC1 | -78.3% (active) | -85.8% (active) | -77.4% (active) | -91.8% (active) | – | -100% (active) | -96.8% (active) | -94.7% (active) | -26% (active) | -15.8% (active) |
| CCOP(=O)(OCC)OC[C@]12CCC(C)(C)CC1C1=CC[C@@H]3[C@@]4(C)CCCNC(C)(C)[C@@H]4CC[C@@]3(C)[C@]1(C)CC2 (some centres undefined) | 121% | 69.7% | 80.8% | 58.2% | – | 83.5% | 53.7% | 85.2% | 2.26% (active) | 28.1% |
| CCN(CC)c1ccc(/C=N/NC(=O)c2ccc(NS(C)(=O)=O)cc2)cc1 | 40.1% | 22.4% | 37.5% | 15.7% | – | 10.9% | 25.2% | 40.1% | 14.4% | 13% |
